Reference: the supplement of paper PMC6555819

What was measured:
Experiment in all cases: PBM binding z-score (relative to random genomic background probes); higher = stronger binding; sequences stand for … in GC…GCGATTGACAGCGTAGAATGAAGG
[1] = test system: RARb homodimer (NR concentration 270 nM)
Method in brief: (§1)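 Binding buffer was PBS pH 7.4 with 2% milk, 0.02% Triton X-100, 1 mM DTT, 0.2 mg/mL BSA and 0.4 mg/ml salmon testes DNA. In it, ligand-free nuclear receptor dimers were incubated 1 h on custom Agilent 4×180K protein-binding microarrays carrying double-stranded probes. Antibodies against each partner (one per run) detected binding, and z-scores were calculated against random background probes after regression normalization of scanned fluorescence.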

[2] = test system: RARg:RXRa (NR concentration 270 nM, RXRa partner concentration 90 nM)
Method in brief: as §1

[3] = test system: RARg homodimer (NR concentration 270 nM)
Method in brief: as §1

[4] = test system: RXRa DBDmut IVT, anti-RXR (DBD mutation: RXRa K156A/R161A, NR concentration 90 nM)
Method in brief: as §1

[5] = test system: RXRa homodimer (NR concentration 180 nM)
Method in brief: as §1

[6] = test system: THRa:RXRa (NR concentration 90 nM, RXRa partner concentration 90 nM)
Method in brief: as §1

[7] = test system: THRa homodimer (NR concentration 90 nM)
Method in brief: as §1

[8] = test system: VDR homodimer (NR concentration 270 nM)
Method in brief: as §1

Sequence | PBM binding z-score [1] | PBM binding z-score [2] | PBM binding z-score [3] | PBM binding z-score [4] | PBM binding z-score [5] | PBM binding z-score [6] | PBM binding z-score [7] | PBM binding z-score [8]
CTCGAAAGGTCGTGCTCAGGTGAGCATACCAAAC | 2.63 | 5.53 | 4.45 | 2.21 | 5.55 | 4.12 | 1.23 | 0.533
TCTTGTAGATCAAGCAGGTTAAGAATGCCTGAGT | 0.163 | -0.103 | -0.0252 | 0.563 | 0.24 | 0.276 | -0.376 | 0.0352
CGTCCAAGGTCAGCAGGTCTGTGAAAGCGACGTG | 3.23 | 5.26 | 6.07 | 2.62 | 3.69 | 3.45 | 1.82 | 1.65
TCTTATAGGTAAATGCTAGGTGAAAGTCCGATCT | 0.569 | 0.602 | 0.586 | 1.88 | 0.669 | 1.52 | 0.924 | 0.694
TCGAGTAGGTTAGGGCCATTCAGAATGGCGTCGA | 0.309 | -0.0137 | 0.11 | -0.0874 | 0.299 | 0.672 | -0.173 | -0.211
CAAACTAGGTCAAAGGTCAAATTCGAGCCAACCA | 4.86 | 8.92 | 7.49 | 3.06 | 10.2 | 4.77 | 1.67 | 3.08
TCATATAGGTAATACAGGTGAAAGTCGGCATCTA | 0.693 | 0.799 | 0.796 | 1.54 | 1.44 | 1.1 | 0.471 | -0.0243
CCTATTACTTGACCATAAGGGCAACCGAAGCTCG | 1.99 | 0.821 | 1.15 | 0.77 | 0.915 | 1.84 | 1.86 | 1.23
AGAACGAGGGCAATGTGTTGATAGCACGGGTGGC | 1.23 | 1.16 | 1.44 | 1.74 | 0.945 | 0.861 | -0.000904 | 0.944
CATACAGGGTCAGCTGGGCCAGAGTAGGGACGGC | 3.31 | 4.6 | 4.97 | 1.48 | 4.64 | 3.12 | 0.678 | 1.18
ATATGTAGGTTAGATGGGGTCATTCAGACTAGGC | 3.8 | 4.06 | 2.93 | 2.39 | 5.63 | 5.15 | 3.28 | 5.95
CCTAGCAGGCCAATCTTGGTCACTCAAGGCTTGA | 0.0668 | -0.196 | 0.118 | -0.0196 | -0.417 | 0.909 | -0.83 | -0.655
TCTTGTAGATCAACAGGAGGTTACGAAAGATCGA | 0.979 | 1.06 | 0.394 | 0.347 | 1.19 | 1.5 | -0.205 | 0.0245
GCATATAGGGAATACAAGGTGAAAGTCCGATTGT | 0.509 | 0.203 | 0.249 | 0.292 | 0.268 | 3.15 | 0.78 | -0.263
AGAATGAGGTTATACGTAGATCAGGAAAGAAAGT | 0.817 | 1.68 | 1.3 | 1.77 | 2.25 | 2.15 | 0.219 | 0.894
CCGGCTGGGGCAGAAAGGTTACCATACCATCCGG | 2.18 | 1.68 | 1.35 | -1.28 | 1.74 | 0.969 | -0.459 | -0.229
ATAGAAAGGTCGACGAGGTGAGTATACACCGTTT | 2.88 | 3.98 | 3.86 | 1.03 | 4.18 | 3.62 | 0.52 | 1.1
TTATATAGGTAATACAGGTGAAAGTCGGCATCTA | 0.731 | 0.618 | 0.933 | 0.117 | 1.11 | 1.06 | 0.46 | 0.401
ACTAGCAGGCCAAGCTTGGGTCACTCAAACAAAG | 2.07 | 2.09 | 1.49 | -0.187 | 0.849 | 2.18 | 0.602 | -0.227

Sequence | PBM binding z-score [1] | PBM binding z-score [2] | PBM binding z-score [3] | PBM binding z-score [4] | PBM binding z-score [5] | PBM binding z-score [6] | PBM binding z-score [7] | PBM binding z-score [8]
TCATATAGGTAATACAGGTGAATGTCGGCATCTA | 0.689 | 0.761 | 0.652 | 1.69 | 1.24 | 0.991 | 0.573 | -0.00173
CGTCCAAGGTCAGCAGCTCAGTGAAAGCGACGTG | 3.86 | 5.03 | 5.8 | 2.64 | 4.07 | 3.44 | 1.99 | 0.868
CAAACTAGGTCAAGAGGTCCAAGTCCGCTTCCCG | 3.2 | 4.03 | 4.37 | 1.42 | 2.65 | 2.55 | 0.871 | 1.74
AGAACGAGGGCACGCTGAGGTGATAGCAGAGTAG | 1.66 | 2.8 | 2.65 | 1.51 | 1.77 | 3.45 | 1.21 | 1.04
TTACCAAGGTGAAAGCTCGTTGATGCACGCCTTG | 0.13 | 0.342 | 0.28 | -0.23 | 0.617 | 1.38 | 0.107 | -0.644
ATGTCTAGGTAACCAAGTTCAGTGAATGCCGAAC | 1.34 | 0.808 | 0.759 | 0.268 | 0.737 | 1.42 | 0.382 | 2.08
TCTTGTAGAACAATAGAGGTTAAGAAAGTGCGCT | 1.19 | 0.879 | 0.347 | 0.757 | 1.42 | 1.53 | -0.547 | 0.225
GCTTGCGGGTCAAAGGTTATAGCATGAATAGAAT | 2.73 | 6.3 | 4.14 | 2.1 | 8.79 | 3.83 | -0.22 | 0.927
ATACCAAGGTGATCGTGCGGTCGTTGATACTAAC | 0.887 | 0.886 | 0.233 | -0.0167 | 0.159 | 1.23 | 0.424 | 0.302
TCGAGTAGGGTAGTCGGGGCATTCAGCCAACATA | 0.403 | -0.271 | -0.538 | 0.261 | -0.197 | 0.368 | 0.185 | 0.229
TAGCCTAGGTCACTCAGGGGCCAGTATAGAAAGC | 3.61 | 5.91 | 5.25 | 0.581 | 2.94 | 3.17 | 0.528 | 0.664
GCAGACAGGAGAAACGCAGGTAACTCAGGGTGGC | -0.808 | -0.38 | -0.484 | -0.907 | -0.112 | 0.301 | -0.985 | -0.432
TCTCGGAAGACACGAAAGGTCAGAGCTCGACATC | 4.18 | 4.01 | 4.27 | 1.06 | 4.27 | 2.58 | 0.266 | 0.21
CCGCCTGGGGCAGAAAGGTTACCATACCATCCGG | 2.37 | 1.47 | 1.32 | -0.959 | 1.55 | 1.03 | -0.231 | 0.052
TCAGACAGGTGAACGTAACTCAGGTACGCAGTCG | 0.813 | 0.793 | 0.768 | 0.94 | 1.32 | 0.679 | 0.264 | 0.361
ATATGGAGGTTACATCCGGGTCATTCAGGCTATG | 3.23 | 4.87 | 2.66 | 1.17 | 4.23 | 4.11 | 2.74 | 3.3
TATACAGGGTCAAATGCCAGAGTACGAATGTCGA | 3.11 | 5.88 | 4.98 | 3.42 | 6.54 | 3.6 | 0.982 | 3.62
ATCTCTAGGTAAGACTCAGTTCAGTGAAGAACGC | 0.723 | 0.0914 | 0.115 | 0.479 | -0.0944 | 0.922 | 0.796 | 1.42
CAAACTAGGTCACAGAGGTCAAAGTGCGTGCGTA | 5.64 | 7.46 | 7.84 | 3.65 | 7.66 | 4.92 | 3.02 | 6.01

Sequence | PBM binding z-score [1] | PBM binding z-score [2] | PBM binding z-score [3] | PBM binding z-score [4] | PBM binding z-score [5] | PBM binding z-score [6] | PBM binding z-score [7] | PBM binding z-score [8]
GCTATTAGTTAAAAGGGCAACCGAATGATTCTCG | 2.21 | 1.08 | 1.32 | 0.572 | 0.904 | 0.641 | -0.221 | 0.339
ATCTCTAGGTAAAACTTCAGTGAATCCCGAGGAT | -0.785 | 0.396 | 0.43 | -0.375 | 0.101 | 0.283 | -0.319 | -0.455
AGAATGAGGTTACCAATGATCAGGGAAACGCTTG | 0.796 | 2.23 | 1.63 | 0.994 | 2.62 | 2.61 | 0.788 | 0.0566
GATGCAGGGTCAGCTAGAGGCCAGAGTATGGAAA | 3.34 | 6.65 | 5.08 | 1.24 | 4.39 | 2.95 | 0.228 | 0.522
ACTATTAGTGGACTTAGGGCAACCGATACGACGC | 0.427 | 0.269 | 0.779 | 0.397 | 0.286 | 1.17 | 0.136 | 0.0269
TCTTGTGGATCAACAGGAGGTTAAGAAAGATCGA | 0.619 | 1.18 | 0.266 | 0.248 | 0.985 | 1.01 | -0.626 | 0.119
CGTCCAAAGTCAATGCTAGGTCAGTGAAAGCATT | 2.39 | 2.4 | 1.31 | 0.43 | 0.344 | 2.01 | 0.698 | 0.435
ACTTACGGGTCAACGAGGATATAGCACGCGTATA | 2.74 | 5.35 | 4.72 | 2.12 | 5.48 | 3.55 | 0.687 | 2.15
ATCGAAAGGTCGTGAGGTGAGAATACAGAAAGGC | 3.14 | 4.62 | 3.89 | 1.28 | 5.3 | 3.49 | 1.44 | 0.87
GTTATTAGTTGAAAGGGCAACCGAATGATTCTCG | 2.41 | 1.75 | 1.95 | 1.16 | 1.64 | 1.18 | 0.669 | 1.55
CAAACTAGGTCACCGGAGGGTCAAAGTCCGCATG | 5.26 | 7.83 | 6.79 | 1.19 | 5.89 | 4.24 | 2.21 | 2.78
ATAATGAGGTTATTAAGATCAGGGAATTGCGGTC | 0.912 | 1.39 | 1.21 | 2.09 | 1.88 | 2.3 | 0.964 | 1.8
CCTAGTTGGTAAAGGTCACACACGCTATAGGTAC | 5.1 | 6.22 | 6.12 | 2.1 | 6.73 | 4.12 | 2.03 | 3.54
ACTTACGGGTCAACGAGGTTATAGCACGCGTATA | 3.53 | 5.57 | 5.3 | 2.71 | 6.39 | 4.01 | 1.25 | 3.96
CCTCGGAGGACAACAGGAGGTCAGAGCGGCCAGA | 3.6 | 3.74 | 3.91 | 0.253 | 2.11 | 2.87 | 1.31 | 1.51
ACTAGTTGGTCAGCAGAGGTCACACACAATTCGG | 5.13 | 5.03 | 5.13 | 1.14 | 5.43 | 4.52 | 2.95 | 3.3
CGTCAATGTTCAACTAAGGTAACGTAAAGCACGC | 0.643 | 0.459 | 0.531 | 0.651 | 0.456 | 3.46 | 2.04 | 0.309
CCTACTGGGCCAAAAAGGTCAGTGATGCCGATAA | 4.09 | 3.5 | 3.5 | -0.472 | 2.87 | 2.11 | 0.0212 | 0.295
CTTGAAAGGTCGGTTGAGGTGAGTATACGGATAA | 2.58 | 2.6 | 2.68 | 1.35 | 2.5 | 4.93 | 1.42 | 0.867
